Experimental data taken from PubChem BioAssay (NCI).
About 83,000 compounds went through this panel and 20% of them were active in at least one assay; those are over-represented in the sample as a whole.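 A percent growth of 40 corresponds to 60% growth inhibition; 0 means no net growth; -100 means all cells died. Active threshold: below 10.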 Active and inactive are the calls of the source.

What was measured:
Assay in all cases: NCI-60 one-dose screen, 48 h (100 = growth as untreated, 0 = no growth, -100 = all killed)
Conditions in all cases: 10 µM unless noted
HCT-15 colon = test system: HCT-15 colon
HT29 colon = test system: HT29 colon
SNB-19 CNS = test system: SNB-19 CNS
U251 CNS = test system: U251 CNS
PC-3 prostate = test system: PC-3 prostate
SK-MEL-5 melanoma = test system: SK-MEL-5 melanoma
UACC-62 melanoma = test system: UACC-62 melanoma
LOX IMVI melanoma = test system: LOX IMVI melanoma
SK-MEL-28 melanoma = test system: SK-MEL-28 melanoma
SK-MEL-2 melanoma = test system: SK-MEL-2 melanoma
EKVX NSCLC = test system: EKVX NSCLC
SN12C renal = test system: SN12C renal
UO-31 renal = test system: UO-31 renal
TK-10 renal = test system: TK-10 renal
ACHN renal = test system: ACHN renal
CAKI-1 renal = test system: CAKI-1 renal
A498 renal = test system: A498 renal
CCRF-CEM leukemia = test system: CCRF-CEM leukemia
MOLT-4 leukemia = test system: MOLT-4 leukemia

Measured: growth

CN1CCN(Cc2ccc(NC(=O)c3cncc(C#Cc4cnc(N)c5cnccc45)c3)cc2C(F)(F)F)CC1
inactive: SNB-19 CNS 32% | U251 CNS 28.9% | PC-3 prostate 26.8% | TK-10 renal 12.8% | CCRF-CEM leukemia 13% | MOLT-4 leukemia 16.8%
active: HCT-15 colon 7.9% | HT29 colon -14.7% | SK-MEL-5 melanoma -45.3% | UACC-62 melanoma -74.8% | LOX IMVI melanoma -93.4% | SK-MEL-28 melanoma -84.5% | SK-MEL-2 melanoma -65.4% | EKVX NSCLC 2.4% | SN12C renal 5.24% | UO-31 renal -21.1% | ACHN renal -9.19% | CAKI-1 renal -18.9% | A498 renal -54.8%

O=C(NCCCNc1nccc(-n2ccc3cccnc32)n1)c1c(F)cccc1F
inactive: HCT-15 colon 99.9% | HT29 colon 104% | SNB-19 CNS 95.7% | U251 CNS 102% | PC-3 prostate 96.8% | SK-MEL-5 melanoma 99.2% | UACC-62 melanoma 97.6% | LOX IMVI melanoma 102% | SK-MEL-28 melanoma 111% | SK-MEL-2 melanoma 114% | EKVX NSCLC 93.4% | SN12C renal 99.4% | UO-31 renal 92% | TK-10 renal 116% | ACHN renal 94.6% | CAKI-1 renal 86.3% | A498 renal 103% | CCRF-CEM leukemia 101% | MOLT-4 leukemia 99.2%

CCCCNC(=O)Oc1ccc(/C(=C(\C)c2ccccc2)c2ccc(OCCN(CC)CC)cc2)cc1
inactive: HCT-15 colon 17.7% | SNB-19 CNS 89.2% | U251 CNS 53.8% | PC-3 prostate 59.6% | SK-MEL-5 melanoma 48.2% | UACC-62 melanoma 68.3% | LOX IMVI melanoma 74.8% | SK-MEL-28 melanoma 75.7% | SK-MEL-2 melanoma 92.1% | EKVX NSCLC 80.8% | SN12C renal 83.3% | UO-31 renal 44.1% | TK-10 renal 88.1% | ACHN renal 88% | CAKI-1 renal 82.5% | A498 renal 65.3% | CCRF-CEM leukemia 60.1% | MOLT-4 leukemia 42%
active: HT29 colon 4.17%

COc1ccc(Nc2[nH]n3c(=O)cc(-c4ccccc4)nc3c2C(=O)Nc2ccc(C)cc2)c(OC)c1
inactive: HCT-15 colon 89.6% | HT29 colon 112% | SNB-19 CNS 56.3% | U251 CNS 60.3% | PC-3 prostate 76.9% | SK-MEL-5 melanoma 98.4% | UACC-62 melanoma 64% | LOX IMVI melanoma 87% | SK-MEL-28 melanoma 95% | SK-MEL-2 melanoma 103% | EKVX NSCLC 89.8% | SN12C renal 85.9% | UO-31 renal 74.7% | TK-10 renal 108% | ACHN renal 88.5% | CAKI-1 renal 90.4% | A498 renal 108% | CCRF-CEM leukemia 66.5% | MOLT-4 leukemia 69.4%

N#Cc1c(Nc2ccccc2)nc2n(c1=O)-c1ccccc1Sc1ccccc1-2
inactive: HCT-15 colon 90.3% | HT29 colon 84.1% | SNB-19 CNS 77.9% | U251 CNS 89.4% | PC-3 prostate 61.3% | SK-MEL-5 melanoma 68.1% | UACC-62 melanoma 69.1% | LOX IMVI melanoma 83.9% | SK-MEL-28 melanoma 83.8% | SK-MEL-2 melanoma 86.9% | EKVX NSCLC 73% | SN12C renal 77.7% | UO-31 renal 53.4% | TK-10 renal 105% | ACHN renal 68.3% | CAKI-1 renal 70.8% | A498 renal 90.2% | CCRF-CEM leukemia 63.4% | MOLT-4 leukemia 51.9%

CCCCCCCCCCCCCCCCCCNC(=O)[C@H]1CSC(c2cccs2)N1 (some centres undefined)
inactive: HCT-15 colon 42.5% | SNB-19 CNS 27.8% | PC-3 prostate 38.5% | LOX IMVI melanoma 14.2% | UO-31 renal 45.6% | TK-10 renal 29.9% | ACHN renal 67.9% | A498 renal 68.1%
active: HT29 colon -35% | U251 CNS -83.8% | SK-MEL-5 melanoma -66.2% | UACC-62 melanoma -92.1% | SK-MEL-28 melanoma -89.7% | SK-MEL-2 melanoma -86.7% | EKVX NSCLC 3.9% | SN12C renal -84.2% | CAKI-1 renal -0.0289% | CCRF-CEM leukemia -33.4% | MOLT-4 leukemia 3.87%

O=C(C1=Cc2cc3ccccc3n2Cc2cnnn21)c1ccccc1
active: HT29 colon 7.8%
inactive: HCT-15 colon 38.6% | SNB-19 CNS 32.2% | U251 CNS 32.6% | PC-3 prostate 47.7% | SK-MEL-5 melanoma 45.8% | UACC-62 melanoma 44.4% | LOX IMVI melanoma 49.8% | SK-MEL-28 melanoma 64.8% | SK-MEL-2 melanoma 44.1% | EKVX NSCLC 82.9% | SN12C renal 50.3% | UO-31 renal 64.8% | TK-10 renal 72.7% | ACHN renal 74.6% | CAKI-1 renal 58% | A498 renal 71.7% | CCRF-CEM leukemia 53% | MOLT-4 leukemia 42.1%

C=C1C(=O)O[C@H]2[C@H]1CC/C(Cn1cc(CNC(=O)/C=C/c3c[nH]c4ccccc34)nn1)=C\CC[C@@]1(C)O[C@@H]21
active: CCRF-CEM leukemia 1.25%
inactive: HCT-15 colon 94.4% | HT29 colon 92.4% | SNB-19 CNS 91.5% | U251 CNS 94.3% | PC-3 prostate 95.3% | SK-MEL-5 melanoma 83.8% | UACC-62 melanoma 87.6% | LOX IMVI melanoma 67.3% | SK-MEL-28 melanoma 91.7% | SK-MEL-2 melanoma 90.9% | EKVX NSCLC 99.5% | SN12C renal 88.4% | UO-31 renal 92.6% | TK-10 renal 123% | ACHN renal 94% | CAKI-1 renal 88.9% | A498 renal 98.9% | MOLT-4 leukemia 89.5%

CCc1ccc(-c2ccc(=O)n(-c3ccc(S(N)(=O)=O)cc3)n2)cc1
active: SK-MEL-2 melanoma 1.5%
inactive: HCT-15 colon 29.7% | HT29 colon 11.8% | SNB-19 CNS 57.6% | U251 CNS 35% | PC-3 prostate 35% | SK-MEL-5 melanoma 12.9% | UACC-62 melanoma 38.5% | LOX IMVI melanoma 55.1% | SK-MEL-28 melanoma 49.4% | EKVX NSCLC 69.1% | SN12C renal 58.4% | UO-31 renal 38.4% | TK-10 renal 76.8% | ACHN renal 60.3% | CAKI-1 renal 36.7% | A498 renal 40.3% | CCRF-CEM leukemia 27.9% | MOLT-4 leukemia 16%

COc1cccc(CC(C)=C(c2ccc(OCCN3CCCCC3)cc2)c2ccc(OCCN3CCCCC3)cc2)c1
inactive: PC-3 prostate 19.2% | EKVX NSCLC 18% | TK-10 renal 32.5%
active: HCT-15 colon -68.1% | HT29 colon -77.9% | SNB-19 CNS -9.73% | U251 CNS -83.7% | SK-MEL-5 melanoma -96% | UACC-62 melanoma -72.7% | LOX IMVI melanoma -91.9% | SK-MEL-28 melanoma -87.9% | SK-MEL-2 melanoma -65.4% | SN12C renal -42.3% | UO-31 renal -92.2% | ACHN renal -88.4% | CAKI-1 renal -46.8% | A498 renal 8.39% | CCRF-CEM leukemia -31.8% | MOLT-4 leukemia -34.3%

C=C1C(=O)O[C@H]2[C@H]1CC/C(Cn1cc(CNC(=O)c3cc4ccccc4[nH]3)nn1)=C\CC[C@@]1(C)O[C@@H]21
inactive: HCT-15 colon 79.8% | HT29 colon 11.4% | SNB-19 CNS 81.5% | U251 CNS 67.6% | PC-3 prostate 70.2% | SK-MEL-5 melanoma 64.4% | UACC-62 melanoma 49.8% | SK-MEL-28 melanoma 54.4% | SK-MEL-2 melanoma 59.6% | EKVX NSCLC 86.9% | SN12C renal 59.2% | UO-31 renal 73.4% | TK-10 renal 53% | ACHN renal 55.8% | CAKI-1 renal 80.8% | A498 renal 106%
active: LOX IMVI melanoma -23.6% | CCRF-CEM leukemia -18.8% | MOLT-4 leukemia 4.74%

CC(C)(C)Nc1c(-c2cccs2)nc2ncccn12
inactive: HCT-15 colon 102% | HT29 colon 103% | SNB-19 CNS 95.9% | U251 CNS 104% | PC-3 prostate 95% | SK-MEL-5 melanoma 93.8% | UACC-62 melanoma 95.8% | LOX IMVI melanoma 98.5% | SK-MEL-28 melanoma 113% | SK-MEL-2 melanoma 100% | EKVX NSCLC 104% | SN12C renal 94.9% | UO-31 renal 86.9% | TK-10 renal 101% | ACHN renal 107% | CAKI-1 renal 89.9% | A498 renal 80.1% | CCRF-CEM leukemia 89.9% | MOLT-4 leukemia 86.2%

COc1ccc(-c2cc(-c3ccccc3)nc(SCCCC(=O)NO)n2)cc1OC
inactive: HCT-15 colon 16.5% | HT29 colon 15.1% | SNB-19 CNS 20% | PC-3 prostate 13% | SK-MEL-28 melanoma 21.5% | SN12C renal 13.8%
active: U251 CNS 1.87% | SK-MEL-5 melanoma -69.8% | UACC-62 melanoma -22.3% | LOX IMVI melanoma -61.6% | SK-MEL-2 melanoma -1.51% | EKVX NSCLC 8.24% | UO-31 renal -39.6% | TK-10 renal 4.89% | ACHN renal -0.775% | CAKI-1 renal -37.9% | A498 renal -24.9% | CCRF-CEM leukemia 6.42% | MOLT-4 leukemia 2.96%

Nc1nc(Nc2cc(Cl)cc(Cl)c2)nn1S(=O)(=O)c1ccc2ccccc2c1
inactive: HCT-15 colon 59.2% | HT29 colon 39.8% | SNB-19 CNS 78% | U251 CNS 37.5% | PC-3 prostate 48.9% | SK-MEL-5 melanoma 86.5% | UACC-62 melanoma 67% | LOX IMVI melanoma 60.1% | SK-MEL-28 melanoma 84.8% | SK-MEL-2 melanoma 79.2% | EKVX NSCLC 53.6% | SN12C renal 43.3% | UO-31 renal 14.7% | TK-10 renal 63.5% | ACHN renal 29.2% | CAKI-1 renal 64.1% | A498 renal 15.4% | CCRF-CEM leukemia 57.9% | MOLT-4 leukemia 37.6%

CCO/C=N/C1=C(C#N)C(c2ccc(Cl)cc2)c2c(c3ccccc3n(C)c2=O)O1 (centres undefined)
active: CAKI-1 renal -0.281%
inactive: HCT-15 colon 41.1% | HT29 colon 35% | SNB-19 CNS 72.9% | U251 CNS 79.3% | PC-3 prostate 63% | SK-MEL-5 melanoma 74.2% | UACC-62 melanoma 46.5% | LOX IMVI melanoma 64.7% | SK-MEL-28 melanoma 83.9% | SK-MEL-2 melanoma 85.4% | EKVX NSCLC 74% | SN12C renal 74.6% | UO-31 renal 56.2% | TK-10 renal 115% | ACHN renal 75.7% | A498 renal 47.9% | CCRF-CEM leukemia 66.9% | MOLT-4 leukemia 75.2%

O=C(CN1CCN(c2cc3c(cc2F)c(=O)c(C(=O)N/N=C/c2ccccc2O)cn3C2CC2)CC1)N/N=C\c1ccccc1O
inactive: HCT-15 colon 18.4% | HT29 colon 39.2% | SNB-19 CNS 29.9% | U251 CNS 24.8% | PC-3 prostate 30.3% | SK-MEL-28 melanoma 20.7% | SK-MEL-2 melanoma 33.2% | EKVX NSCLC 23% | SN12C renal 24.7% | TK-10 renal 43.2% | ACHN renal 13.5% | A498 renal 86.1%
active: SK-MEL-5 melanoma -47.5% | UACC-62 melanoma 0.0993% | LOX IMVI melanoma 2.01% | UO-31 renal 4.8% | CAKI-1 renal 5.22% | CCRF-CEM leukemia 8.24% | MOLT-4 leukemia 9.45%
